In PubChem BioAssay (NCATS):
Results filed as inconclusive are left out. Calls of active or inactive are those of the source. The call rests on the fitted dose curve; in most records, active means well fitted curve in the direction sought with a large enough effect; inconclusive means small, poorly fitted or top-dose-only effect, or another doubt; inactive means no such curve, though single readings can be large; an effect the other way counts as inactive or inconclusive. Where a SMILES comes first, the peptide text is derived from it. Bridges are numbered along the chain shown (N, C = ends). [ ]: non-standard residue; d: D form. hArg = N=C(N)NCCCC[C@H](N)C(=O)O; Mpa = O=C(O)CCS

Experiment: qHTS of pediatric cancer cell lines to identify multiple opportunities for drug repurposing: Primary screen for RD cells (AID 1347104);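 further: plate controls were DMSO for no effect and bortezomib for full effect; nearly all actives have a fitted effect of over 55% in size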
Conditions: RD rhabdomyosarcoma viability, CellTiter-Glo luminescence, 48 h; series mostly up to 46 µM; activity change, negative = cytotoxic: at the top concentration
In short: (§1)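 Cells seeded at 500-1,000 cells/well in growth media, rested 5 hours at 37 degrees C, 5% CO2, then dosed; MIPE compounds at 11-point (from 0.78 nM) and NPC at 8-point (from 0.59 nM) final concentrations. Viability by CellTiter-Glo luminescence after 48 hours.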

SMILES	activity change, negative = cytotoxic
CC(=O)NS(=O)(=O)c1ccc(N)cc1	7.46% (inactive)
CCCCCCCCCCC(CO)CCCCCCCC (stereo unspecified)	13.1% (inactive)
CC[C@H](C)[C@H](N)C(=O)O	11.6% (inactive)
OCC(O)CS (stereo unspecified)	14.6% (inactive)
CO[C@@]1(NC(=O)C(C(=O)O)c2ccc(O)cc2)C(=O)N2C(C(=O)O)=C(CSc3nnnn3C)CO[C@@H]21 (stereo partly specified)	16.9% (inactive)
Cn1c([N+](=O)[O-])cnc1COC(N)=O	2.71% (inactive)
CCN1CC(CCN2CCOCC2)C(c2ccccc2)(c2ccccc2)C1=O (stereo unspecified)	0.698% (inactive)
C[n+]1ccccc1/C=N/O	15.7% (inactive)
COc1ccc(O)cc1	2.55% (inactive)
NC(=O)[C@@H]1CSSCCC(=O)N[C@@H](CCCCN=C(N)N)C(=O)NCC(=O)N[C@@H](CC(=O)O)C(=O)N[C@@H](Cc2c[nH]c3ccccc23)C(=O)N2CCC[C@H]2C(=O)N1 ([Mpa][hArg]GDWPC-NH2; disulfide 1-7)	1.86% (inactive)
CCCCCCCCCCCCCCCCN	7.54% (inactive)
COc1ccc(Cc2cnc(N)nc2N)cc1OC	12.8% (inactive)
CCOC(=O)c1cccnc1	13.9% (inactive)
CC1(C)S[C@@H]2[C@H](N=CN3CCCCCC3)C(=O)N2[C@H]1C(=O)O	6.65% (inactive)
CCCCCCCCCCCCCCCCCCO	5.13% (inactive)
COc1nccnc1NS(=O)(=O)c1ccc(N)cc1	0.839% (inactive)
CCCCCCCC(=O)OCC(O)CO (stereo unspecified)	-7.13% (inactive)
O=C(O)Cc1ccc(CCNS(=O)(=O)c2ccc(Cl)cc2)cc1	0.0902% (inactive)
Nc1c2c(nc3c1CCC3)CCCC2	-6.76% (inactive)
CCN(CC)C(=O)c1cccc(C)c1	12.6% (inactive)
Cc1c(Cn2ccnc2)c2ccccc2n1CCC(=O)O	21.5% (inactive)
CC(=O)Nc1ccc(OCCOCCOc2ccc(NC(C)=O)cc2)cc1	2.37% (inactive)
CCCCCCCCCCOc1cc2c(=O)c(C(=O)OCC)c[nH]c2cc1OCC	5.98% [at 4.84 µM] (inactive)
O=C1CC[C@@H](C(=O)O)N1	-0.275% (inactive)

Experiment: qHTS of pediatric cancer cell lines to identify multiple opportunities for drug repurposing: Primary screen for MG 63 (6-TG R) cells (AID 1347105); further: on the % scale 0 is the no-effect control and ±100 the full control effect; nearly all actives have a fitted effect of over 50% in size
Conditions: MG 63 (6-TG R) viability, CellTiter-Glo, 48 h; series mostly up to 46 µM; activity change, negative = cytotoxic: at the top concentration
In short: as §1

SMILES	activity change, negative = cytotoxic
CC(=O)NS(=O)(=O)c1ccc(N)cc1	-19.1% (inactive)
CCCCCC(C)N (stereo unspecified)	23% (inactive)
CCCCCCCCCCC(CO)CCCCCCCC (stereo unspecified)	-9.05% (inactive)
CC1(c2ccccc2)OC(C(=O)O)=CC1=O (stereo unspecified)	-17.2% (inactive)
CN1CCCN=C1COC(=O)C(O)(c1ccccc1)C1CCCCC1 (stereo unspecified)	-0.697% (inactive)
CC[C@H](C)[C@H](N)C(=O)O	-5% (inactive)
OCC(O)CS (stereo unspecified)	-11.5% (inactive)
CO[C@@]1(NC(=O)C(C(=O)O)c2ccc(O)cc2)C(=O)N2C(C(=O)O)=C(CSc3nnnn3C)CO[C@@H]21 (stereo partly specified)	5.12% (inactive)
Cn1c([N+](=O)[O-])cnc1COC(N)=O	44.8% (inactive)
CCN1CC(CCN2CCOCC2)C(c2ccccc2)(c2ccccc2)C1=O (stereo unspecified)	-13.9% (inactive)
NCC1CCC(C(=O)Oc2ccc(CCC(=O)O)cc2)CC1 (stereo unspecified)	-19.2% (inactive)
C[n+]1ccccc1/C=N/O	11% (inactive)
COc1ccc(O)cc1	15.1% (inactive)
NC(=O)[C@@H]1CSSCCC(=O)N[C@@H](CCCCN=C(N)N)C(=O)NCC(=O)N[C@@H](CC(=O)O)C(=O)N[C@@H](Cc2c[nH]c3ccccc23)C(=O)N2CCC[C@H]2C(=O)N1 ([Mpa][hArg]GDWPC-NH2; disulfide 1-7)	-14.1% (inactive)
CCCCCCCCCCCCCCCCN	-20.3% (inactive)
COc1ccc(Cc2cnc(N)nc2N)cc1OC	-12.6% (inactive)
CCOC(=O)c1cccnc1	-27.5% (inactive)
CC1(C)S[C@@H]2[C@H](N=CN3CCCCCC3)C(=O)N2[C@H]1C(=O)O	2.97% (inactive)
O=c1[nH]cnc2nc[nH]c12	9.94% (inactive)

SMILES	activity change, negative = cytotoxic
CCCCCCCCCCCCCCCCCCO	-4.98% (inactive)
COCC(=O)Nc1c(I)c(C(=O)NCC(O)CO)c(I)c(C(=O)N(C)CC(O)CO)c1I (stereo unspecified)	-5.68% (inactive)
COc1nccnc1NS(=O)(=O)c1ccc(N)cc1	-7.74% (inactive)
O=c1[nH]c(=O)n([C@H]2C[C@H](O)[C@@H](CO)O2)cc1I	-29.8% (inactive)
CCN(CC)CCc1nc(-c2ccccc2)no1	-3.98% (inactive)
O=C1C(c2[nH]c3ccccc3c2O)=Nc2ccccc21	-14.3% (inactive)
CCCCCCCC(=O)OCC(O)CO (stereo unspecified)	-13.2% (inactive)
O=C(O)Cc1ccc(CCNS(=O)(=O)c2ccc(Cl)cc2)cc1	-15.6% (inactive)
COc1ccc(-c2cc(=O)c3c(O)cc(O[C@@H]4O[C@H](CO[C@@H]5O[C@@H](C)[C@H](O)[C@@H](O)[C@H]5O)[C@@H](O)[C@H](O)[C@H]4O)cc3o2)cc1O	12.7% (inactive)
Nc1c2c(nc3c1CCC3)CCCC2	-5.26% (inactive)
CCN(CC)C(=O)c1cccc(C)c1	-1.12% (inactive)
CCCNC(C)(C)COC(=O)c1ccccc1	-8.95% (inactive)
CC(C)(C)C(=O)OCOC(=O)[C@@H]1N2C(=O)[C@@H](NC(=O)[C@H](N)c3ccccc3)[C@H]2SC1(C)C	7.9% (inactive)
Cc1c(Cn2ccnc2)c2ccccc2n1CCC(=O)O	-10.2% (inactive)
CC1CCN(CCCC(=O)c2ccc(F)cc2)CC1	-18% (inactive)
CC(=O)Nc1ccc(OCCOCCOc2ccc(NC(C)=O)cc2)cc1	-15.1% (inactive)
CCCCCCCCCCOc1cc2c(=O)c(C(=O)OCC)c[nH]c2cc1OCC	-13.3% [at 4.84 µM] (inactive)
O=C1CC[C@@H](C(=O)O)N1	-9.11% (inactive)
